From PubChem BioAssay
The list is not random: actives were taken first. Their share in the collection is about 6.1%.
ATXN viability: reduces viability in counter-screen for ATXN expression inhibitors; S2 cells (HEK-293 line with an ATXN2-luciferase reporter) viability, CellTiter-Fluor protease fluorescence, 24 h; Potency, µM (titrated, usually from 56.7 µM), actives largely listed as cytotoxic; 400,000 compounds, 0.49% hits; AID 651635; further: nearly all actives have a fitted effect of over 40% in size
HepG2 tox: counter-screen for TGF-b inhibitors: cytotoxicity in HepG2 cells | HepG2 CAGA-GFP viability, ATP luminescence, 18 h | Potency, µM (doses to about 46.1 µM), actives largely listed as cytotoxic | 410,000 compounds, 0.76% hits | AID 588856
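HepG2 CAGA-GFP cells (1000/well, DMEM with 1% FBS) received compound, then TGF-beta at 500 pg/mL final, and were incubated 18 hours at 37 degrees C. Viability was read by CellTiter-Glo luminescence. Media-only wells were set as complete cell-killing and DMSO as no toxicity.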
TGFb inhibitor: TGF-b pathway inhibition. HepG2 CAGA-GFP TGF-b/SMAD3 reporter, GFP fluorescence, 18 h; TGF-beta stimulated, 500 pg/mL final. Potency, µM (titrated, usually from 46.1 µM), usual class: inhibitors. 410,000 compounds, 1.2% hits; further: nearly all actives have a fitted effect of over 65% in size
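TGF-beta reporter screen: HEPG2 CAGA-GFP, 1% FBS, 500 pg/mL TGF-beta final, 18 h; per-cell GFP summed per well; curves fitted and categorized by class.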
RORg inh: ROR gamma (mouse) transcription inhibition | P51450 | Drosophila S2 Gal4-RORgamma UAS-luciferase reporter, 20 h | Potency, µM (doses to about 53.6 µM), actives largely listed as inhibitors | 310,000 compounds, 5.4% hits | AID 2551; further: nearly all actives have a fitted effect of over 60% in size
Target sequence (P51450 whole entry, looked up, the tested form may be a part): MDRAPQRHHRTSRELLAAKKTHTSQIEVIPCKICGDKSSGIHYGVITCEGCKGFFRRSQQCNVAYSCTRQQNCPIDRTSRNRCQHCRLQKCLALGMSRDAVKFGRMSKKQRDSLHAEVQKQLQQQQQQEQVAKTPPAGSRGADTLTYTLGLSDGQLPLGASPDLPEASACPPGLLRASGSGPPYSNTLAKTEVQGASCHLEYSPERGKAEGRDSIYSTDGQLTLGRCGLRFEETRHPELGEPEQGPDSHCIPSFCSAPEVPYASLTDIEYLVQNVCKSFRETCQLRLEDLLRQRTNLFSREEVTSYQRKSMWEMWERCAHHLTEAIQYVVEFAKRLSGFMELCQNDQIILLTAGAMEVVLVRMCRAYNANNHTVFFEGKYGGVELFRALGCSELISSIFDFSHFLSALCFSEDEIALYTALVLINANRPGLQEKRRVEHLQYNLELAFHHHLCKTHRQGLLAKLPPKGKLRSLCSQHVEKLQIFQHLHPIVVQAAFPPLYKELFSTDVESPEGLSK
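Schneider cells (Drosophila), stable Gal4 DBD–ROR gamma + UAS-luc; 1 hr cmpd preincubation; Cu2+ induction 700 uM final; 20 hr ambient; luminescence.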
ATXN2 expr inh: inhibitors of ATXN2 expression | HEK-293 ATXN2-luciferase reporter, luminescence, 24 h | Potency, µM (highest dose often 57 µM), usual class: inhibitors | AID 1745845 | 360,000 compounds, 0.72% hits; further: nearly all actives have a fitted effect of over 55% in size
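ATXN2-luciferase reporter cells (luciferase flanked by upstream and downstream ATXN2 gene portions) were treated 24 h at 37 °C with compounds at up to 57 uM. SteadyGlo luminescence gave expression; GF-AFC fluorescence gave viability.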
Gal4-VP16 FLuc: Gal4-VP16 reporter inhibition counter-screen; 310,000 compounds, 3.5% hits; AID 2546; Potency, µM (titrated, usually from 53.6 µM), most hits filed as inhibitors; Drosophila S2 Gal4-VP16 UAS-luciferase, luminescence, 20 h;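 further: Gal4-VP16 expression switched on by copper sulfate through the metallothionein promoter; nearly all actives have a fitted effect of over 50% in size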
Hits are given with their value; - = inactive; ? = inconclusive; . = not tested or not shown; [ ] = remark or other dose. The call rests on the fitted dose curve; in most records, active means well fitted curve in the direction sought with a large enough effect; inconclusive means small, poorly fitted or top-dose-only effect, or another doubt; inactive means no such curve, though single readings can be large; an effect the other way counts as inactive or inconclusive.

SMILES	ATXN viability	HepG2 tox	TGFb inhibitor	RORg inh	ATXN2 expr inh	Gal4-VP16 FLuc
COc1cccc(C(=O)c2cn(CC(=O)NCCc3ccccc3)c3nc(C)ccc3c2=O)c1	?	-	?	.	-	.
Cc1cccc(C)c1-c1ccc(CN2C(CC(C)C)C(=O)N(Cc3cn(CCO)nn3)CCS2(=O)=O)cc1 (configuration not stated)	32µM	-	?	.	28µM	.
Cc1ccn2cc(-c3cccc(NC(=O)CCC(=O)O)c3)nc2c1	-	-	-	7.1µM	-	10µM
COC(=O)C1=C(C)N(c2ccccc2)C(=S)NC1c1ccccc1C(F)(F)F (configuration not stated)	-	-	-	3.16µM	.	?
Cn1c(=O)cc(SCC(=O)Nc2cccc(C#N)c2)c2ccc(Cl)cc21	-	-	-	.	-	.
Cc1cccc(C)c1OCc1cc(=O)n2c(-c3ccccc3)csc2n1	-	-	10µM	.	-	.
COC(=O)c1c(C)sc(-c2c(-c3ccc4c(c3)OCCO4)[nH]c3c2c(=O)[nH]c(=O)n3C)c1O	.	-	-	.	.	.
Cc1cc(C)c(NC(=O)CN2C(=O)CCSc3ccc(S(=O)(=O)N4CCCC4)cc32)c(C)c1	.	-	-	.	.	.
CC1CC(C)CN(C(=O)c2ccc3c(=O)n(Cc4ccc5c(c4)OCO5)c(=S)[nH]c3c2)C1 (configuration not stated)	-	-	-	3.55µM	-	10µM
COc1ccccc1CNCC(O)(c1ccc(F)cc1)c1ccc(F)cc1	?	-	?	-	.	-
COc1ccc(/C=C2\CC/C(=C\c3ccc(OC)c(OC)c3)C2=O)cc1OC	-	-	-	2.2µM	-	16µM
CN1CCN(CCCNC(=O)Cn2c(-c3cccs3)cc3cc(Cl)ccc32)CC1	?	-	?	.	?	.
Cc1ccc(C(=O)NCC2CCCO2)cc1[N+](=O)[O-] (configuration not stated)	-	-	-	-	-	-
C/C=C/OC(=O)NC(c1ccccc1)[C@]1(C(C)=O)CCCC1=O (some centres not stated)	.	.	.	-[10 µM]	.	-[10 µM]
Cc1cc(C)cc(OCC(=O)Nc2cccc(-c3nc4ccccc4[nH]3)c2)c1	?	-	?	.	-	.
O=C(COc1ncnc2ccccc12)NC1CCS(=O)(=O)C1 (configuration not stated)	-	-	-	-	-	-
CC1CN(C(=O)c2cc(F)c(F)cc2Cl)CC(C)O1 (configuration not stated)	-	-	-	.	-	.
Cc1ccc(-n2c(C3CC3c3ccc(Cl)cc3)n[nH]c2=S)cc1 (configuration not stated)	-	-	-	2.8µM	-	5.6µM
Cc1c2cnn(-c3ccccc3)c(=O)c2c(C)n1CC(=O)Nc1ccccc1Br	-	-	?	.	-	.
O=C(c1ccc([N+](=O)[O-])s1)N1CCc2ccccc21	-	-	-	-	-	-
COCCCNC(=O)c1ccc2c(=O)n(Cc3ccc4c(c3)OCO4)c(=S)[nH]c2c1	.	-	-	-	.	?
O=C(COC(=O)c1cccc(S(=O)(=O)N2CCN(c3ccccc3)CC2)c1)NCc1ccco1	-	-	-	8.9µM	-	10µM
COc1ccc(C=C2C=C(C(C)(C)C)C(=O)C(C(C)(C)C)=C2)cc1OC	-	-	?	7.1µM	?	4.5µM
CC(=O)NC(c1ccc(Cl)cc1Cl)c1ccc2cccnc2c1O (configuration not stated)	?	-	?	2µM	?	1.8µM
COc1ccc(C(NC(C)=O)c2ccc3cccnc3c2O)c(OC)c1 (configuration not stated)	?	-	-	?	1.8µM	4.5µM
SMILES	ATXN viability	HepG2 tox	TGFb inhibitor	RORg inh	ATXN2 expr inh	Gal4-VP16 FLuc
Cc1nn(-c2ccccc2)c(C)c1/C=N/n1c(-c2ccc(C(C)(C)C)cc2)n[nH]c1=S	-	-	-	2.2µM	-	-
CCN(C(=O)c1sc2nc3n(c(=O)c2c1C)CCCC3)c1ccccc1F	-	-	-	.	-	.
COc1ccc(OC)c(C(=O)/C=C/c2ccccc2C(F)(F)F)c1	-	-	?	13µM	?	?
COc1ccc(C)cc1NC(=O)COCc1cc(-c2ccc(F)cc2)on1	.	-	-	.	.	.
[O-]/C(=C(\C(=S)Nc1cccc2ccccc12)[n+]1ccccc1)c1ccc(Cl)s1	?	-	-	20µM	?	?
O=C(NCCc1cccnc1)c1cc(COc2ccc(F)cc2F)on1	-	-	-	-	.	-
O=C(O)CCS(=O)(=O)c1cccc2cccnc12	-	-	-	-	-	-
